This note sets out measurements from PubChem BioAssay (NCI).

Assay in all cases: NCI-60 one-dose screen, 48 h (100 = growth as untreated, 0 = no growth, -100 = all killed)
What all share (settings): 10 µM unless noted

The test system of experiment [1] is DU-145 prostate.
The subject of experiment [2] is K-562 leukemia.
The subject of experiment [3] is MALME-3M melanoma.
The test system of experiment [4] is MDA-MB-231 breast.
Experiment [5] deals with RXF 393 renal.
Experiment [6] relates to SF-268 CNS.
Experiment [7] concerns SF-295 CNS.
Experiment [8] deals with SF-539 CNS.
Experiment [9] concerns UACC-257 melanoma.
The subject of experiment [10] is M14 melanoma.

This is part of a sample that, as a whole, favours compounds with a hit. Of some 83,000 tested, about 20% had one in any assay.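 In brief: 96-well plates, 48 h treatment, single concentration, percent growth endpoint.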 Values without a mark were called inactive. Calls of active or inactive are those of the source. Rule for the calls: active = growth percent below 10; inactive = the rest.

Take `CCCCCC(=O)Oc1ccc(/C(=C(\C)c2ccccc2)c2ccc(OCCN(CC)CC)cc2)cc1`: the growth was 103% in experiment [1]; 12.2% in [2]; 65.3% in experiment [3]; 84.8% in [4]; 66.9% in experiment [5]; 71.5% in experiment [6]. Also, the growth in [7] is 79.5%; in experiment [8], 46.8%; in experiment [9] it was 7.01% (active); in experiment [10], 8.98% (active).

For `CCN(CC)CC(O)c1cc(-c2ccc(Cl)cc2)nc2c(C)c(Cl)ccc12` (stereo not given), the growth is -71.1% (active) in [1]; -75.3% (active) in experiment [2]; -64% (active) in experiment [3]; -82.2% (active) in [4]; -86.4% (active) in [5]; -29.5% (active) in [6]. In addition, the growth in [7] is -76.8% (active); in [8] it was -98.6% (active); in experiment [9], -80.8% (active); in [10], -98.5% (active).

As for `Cc1ccc2c(c1)C(=O)/C(=C/c1ccc(OCC(=O)c3ccccc3)cc1)O2`, the growth was 107% in experiment [1]; 106% in experiment [2]; 114% in experiment [3]; 84% in experiment [4]; 89% in experiment [5]; 101% in experiment [6]. The growth in experiment [7] is 78.8%; in experiment [8], 92.9%; in experiment [9], 90.1%; in [10], 95.8%.

On to `O=C1C[C@H](Sc2nc(-c3ccc(F)cc3)cc(C(F)(F)F)n2)[C@H]2CO[C@@H]1O2`, for which the growth in experiment [1] is 89.9%; in [2], 53.3%; in experiment [3] it was 89.1%; in experiment [4], 96.2%; in [5] it was 96.6%; in [6] it was 101%. In addition, the growth is 109% in experiment [7], 103% in experiment [8], 104% in experiment [9] and 97.8% in [10].

As for `COc1cc2c(c(OC)c1OC)-c1ccc(N=NC(N)=S)c(=O)cc1[C@@H](NC(C)=O)CC2`, the growth in [1] was -40.1% (active); in [2], 9.08% (active); in experiment [3] it was 61.2%; in experiment [4] it was 9.7% (active); in experiment [5] it was -13.5% (active); in [6] it was 9.15% (active). Moreover, the growth is 6.76% (active) in experiment [7], 1.01% (active) in [8], 49.5% in experiment [9] and -39.1% (active) in experiment [10].

In the case of `Cn1c2ccccc2c2c3c(c4c5ccccc5[nH]c4c21)C(=O)N(N)C3=O`, the growth in experiment [1] is 57.4%; in experiment [2], 49.7%; in experiment [3], 69.2%; in experiment [4] it was 82.9%; in experiment [5] it was 67.9%; in [6] it was 45.8%. Besides, the growth is 27.1% in experiment [7], 20.2% in [8], 76.8% in experiment [9] and 37.2% in experiment [10].

With `Nc1cc2ccncc2c2ccccc12`, the growth in experiment [1] is 75.4%; in experiment [2], 112%; in experiment [3] it was 97.6%; in experiment [4], 64.1%; in experiment [5] it was 81.5%; in experiment [6] it was 75.6%. Moreover, the growth in experiment [7] was 69.3%; in experiment [8] it was 79.1%; in experiment [9] it was 103%; in experiment [10], 94.7%.

For `O=C1Nc2c(ccc(Cl)c2Cl)/C1=C/c1cc(Br)c(O)c(Br)c1`, the growth in [1] is 84.6%; in [2], 51.8%; in [3] it was 29.4%; in experiment [4], 74.8%; in experiment [5], 75.9%; in experiment [6], 75.7%. Moreover, the growth was 13.4% in [7], 51.6% in experiment [8], 40% in [9] and 33.2% in [10].

Turning to `COc1cc(C#N)cc(OC)c1OCCN(CCOc1c(OC)cc(C#N)cc1OC)S(=O)(=O)c1ccc(C)cc1`, the growth is 115% in experiment [1]; 94% in experiment [2]; 108% in experiment [3]; 112% in experiment [4]; 70.9% in [5]; 107% in experiment [6]. Also, the growth in [7] is 94.2%; in experiment [8], 105%; in [9], 97.7%; in experiment [10], 99.7%.

With `CN1CCN(Cc2ccc(NC(=O)c3[nH]ncc3Nc3ccnc4ccsc34)cc2)CC1`, the growth in experiment [1] is 14.7%; in [2], 26.5%; in [3], 60.6%; in experiment [4] it was 12.6%; in experiment [5], -44.9% (active); in [6], 20.3%. Besides, the growth in [7] is 56.6%; in experiment [8] it was 2.32% (active); in experiment [9], 85.7%; in experiment [10], 48.9%.

Take `COc1ccc(CCN2CCCn3c2nc2ccccc2c3=O)cc1`: the growth in experiment [1] was 16.4%; in experiment [2], 13.1%; in experiment [3], 59.8%; in [4] it was 42.5%; in [5] it was -0.0509% (active); in experiment [6] it was 56.9%. In addition, the growth in experiment [7] is 20.4%; in experiment [8], -16.3% (active); in [9], 81.3%; in experiment [10] it was 21.4%.

As to `Cc1cc(-c2nc3ccccc3s2)ccc1NC(=O)COc1ccc(Cl)cc1`, the growth is 130% in experiment [1]; 93.7% in [2]; 106% in [3]; 96.9% in experiment [4]; 139% in [5]; 109% in experiment [6]. Moreover, the growth in experiment [7] was 120%; in [8], 105%; in experiment [9], 120%; in experiment [10], 100%.

Take `Cc1cc(=O)oc2cc(Oc3nc(-c4cccs4)cn4c(-c5cccs5)cnc34)ccc12`: the growth in experiment [1] is 55.4%; in experiment [2], 81.6%; in experiment [3] it was 39.1%; in [4], 63.2%; in [5], 63.6%; in experiment [6] it was 76.3%. Moreover, the growth in experiment [7] is 47.5%; in experiment [8], 60%; in experiment [9], 48.2%; in [10], 67.5%.
